From PubChem BioAssay (NCATS) come the findings set out here.

Records with an inconclusive call do not appear. A number with no mark means an inactive call. Activity calls are given as the source filed them. The call rests on the fitted dose curve; in most records, active means well fitted cell-killing curve with a large enough effect; inconclusive means small, poorly fitted or top-dose-only effect; inactive means no such curve, though single readings can be large or run the other way.
On the % scale 0 is the no-effect control and ±100 the full control effect.

A short description of this assay: qHTS of pediatric cancer cell lines to identify multiple opportunities for drug repurposing: Primary screen for Rh30 cells (AID 1347107). Further: nearly all actives have a fitted effect of over 75% in size. The following applies: Rh30 rhabdomyosarcoma viability, CellTiter-Glo luminescence, 48 h; series mostly up to 46 µM; activity change, negative = cytotoxic: at the top concentration. The text has this: Drug repurposing or repositioning has been offered as a strategy for drug development in oncology programs. This approach has special potential for childhood cancers and other rare or orphan diseases, where the expected return on new drug development has been a disincentive to pharmaceuticals.
In this project we exploit the poly-pharmacology of drugs to discover new indications via phenotypic screening of a panel of 19 well-characterized cell lines derived from solid tumors seen in children and adolescents. The goal is to identify approved drugs with previously unrecognized anticancer properties that has the potential to reveal new mechanisms and biological processes involved in carcinogenesis or drug resistance. We employed a titration-based paradigm (quantitative high-throughput screening or qHTS), where all compounds were tested at multiple concentrations for their effect on cell viability. Concentration-response curves (CRCs) were derived directly from the primary screen, and both potency and efficacy values were used to identify compounds with robust bioactivity profiles. We screened the NIH Chemical Genomics Center (NCGC) Pharmaceutical Collection (NPC) and Mechanism Interrogation Plate (MIPE) small molecule collections of approved and investigational compounds against these cell lines; and measured metabolically active cells after 48 hours of compound treatment as a proxy for cell viability.
Assay Submitter: Nathalia J. Martinez, National Center for Advancing Translational Sciences, National Institutes of Health, Rockville, MD, USA; email: natalia.martinez@nih.gov
[1] Shen, M et al. Quantitative high-throughput phenotypic screening of pediatric cancer cell lines identifies multiple opportunities for drug repurposing. Oncotarget 2017 Dec 19;9(4):4758-4772. PMID 29435139.
The cells were obtained from University of North Carolina (UNC), Pediatric Preclinical Testing Program (PPT), and Coriell Institute (CI).
qHTS cell viability assay:
Cells were assayed in growth media at a density of 500-1,000 cells/well. Five microliters of cells were dispensed into 1,536-well, white, solid-bottom, TC-treated plates (Greiner Bio One) using a multidrop dispenser and incubated at 37 degrees C, 5% CO2, under a humidified atmosphere for 5 hours. Twenty-three nanoliters of compounds and controls (neutral control DMSO or positive control bortezomib at final concentration of 2.3 µM) were subsequently transferred by Kalypsys pintool. For primary screens, the MIPE collection was tested at 11-point dilutions (final concentrations range from 0.78 nM to 46 µM) and the NPC collection at 8-point dilutions (final concentrations range from 0.59 nM to 46 µM). Compounds tested in follow-up screens were assayed at 11-point dilutions. Cells were incubated for 48 hours, followed by addition of 3 µL of CellTiter-Glo (Promega). After a 15 min incubation at room temperature, samples were analyzed for luminescence intensity using a ViewLux High-throughput CCD imager equipped with clear filters.
A general note: qHTS replaces the single test concentration by a dilution series.
`COc1nc(C)nc(Cl)c1NC1=NCCN1`: the outcome was inactive.
Same read-out and setting: the same measure for `NC12CC3CC(CC(C3)C1)C2`: “inactive”.
For `CN(C)C(=N)N=C(N)N`, the “activity change, negative = cytotoxic” value is 20.1%.
For the compound `CCCCc1oc2ccccc2c1C(=O)c1cc(I)c(OCCN(CC)CC)c(I)c1`, the “activity change, negative = cytotoxic” value was -6.72%.
Regarding `Cc1ccc(C(=O)Nc2ccc(S(=O)(=O)O)c3cc(S(=O)(=O)O)cc(S(=O)(=O)O)c23)cc1NC(=O)c1cccc(NC(=O)Nc2cccc(C(=O)Nc3cc(C(=O)Nc4ccc(S(=O)(=O)O)c5cc(S(=O)(=O)O)cc(S(=O)(=O)O)c45)ccc3C)c2)c1`, the result was inactive.
Still for that read-out and setting: the same measure for `CC(C)(C)C(=O)Oc1ccc(S(=O)(=O)Nc2ccccc2C(=O)NCC(=O)O)cc1`: “inactive”.
Take `O=c1c(O)c(-c2ccc(O)c(O)c2)oc2cc(O)cc(O)c12`: the “activity change, negative = cytotoxic” value is -5.62%.
Still for that read-out and setting: as for `CN1CCC(=C2c3ccccc3C=Cc3ccccc32)CC1`, the figure is 10.1%; as for `CC1COc2c(N3CCN(C)CC3)c(F)cc3c(=O)c(C(=O)O)cn1c23` (stereo not given), 27.3%.
Regarding `NC(=O)OCC(COC(N)=O)c1ccccc1`, the result was inactive.
The same measure, in the same setting: as for `OCCN1CCN(CCCN2c3ccccc3Sc3ccc(C(F)(F)F)cc32)CC1`, the entry is “inactive”; as for `Cc1cn([C@H]2C[C@H](N=[N+]=[N-])[C@@H](CO)O2)c(=O)[nH]c1=O`, “inactive”.
`COc1cc2nc(N3CCN(C(=O)c4ccco4)CC3)nc(N)c2cc1OC`: the “activity change, negative = cytotoxic” value was 19.7% [at 16.1 µM].
For the compound `O=c1[nH]cc(F)c(=O)[nH]1`, the call was inactive.
For the compound `CC(C)NCC(O)c1ccc(O)c(O)c1` (stereo not given), the “activity change, negative = cytotoxic” value is 20.9%.
Same read-out and setting: as for `CN1C2CCC1CC(OC(=O)C(CO)c1ccccc1)C2` (stereo not given), the figure is 10.3%.
As to `CN(CCOc1ccc(NS(C)(=O)=O)cc1)CCc1ccc(NS(C)(=O)=O)cc1`, the compound was called inactive.
On the same count and under the same terms, as for `Clc1ccc2nsnc2c1NC1=NCCN1`, the entry is “inactive”.
Still for that read-out and setting: as for `O=c1c(-c2ccc(O)cc2)coc2cc(O)cc(O)c12`, the entry is “inactive”.
The same measure, in the same setting: the same measure for `CC(COc1ccccc1)N(CCCl)Cc1ccccc1` (stereo not given): “inactive”.
With `CC1(C)O[C@H]2CC(=O)OC[C@]23[C@H]2CC[C@@]4(C)[C@H](c5ccoc5)OC(=O)[C@H]5O[C@]54[C@]2(C)C(=O)C[C@@H]13`, the outcome was inactive.
For the compound `CN(C)CCOC(c1ccccc1)c1ccccc1`, the “activity change, negative = cytotoxic” value was 25%.
As for `Cc1cc(C(C)(C)C)c(O)c(C)c1CC1=NCCN1`, the compound was called inactive.
Consider `COC(=O)Nc1nc2ccc(C(=O)c3cccs3)cc2[nH]1`, for which the call was inactive.
The same measure, in the same setting: the same measure for `Cc1cnc(C(=O)NCCc2ccc(S(=O)(=O)NC(=O)NC3CCCCC3)cc2)cn1`: “inactive”; for `Cc1cn([C@H]2C=C[C@@H](CO)O2)c(=O)[nH]c1=O`: “inactive”.
Regarding `CNCCCC12CCC(c3ccccc31)c1ccccc12`, the call was inactive.
Same read-out and setting: as for `CC(=O)OCC(CCn1cnc2cnc(N)nc21)COC(C)=O`, the entry is “inactive”; as for `COc1ccc(CCN(C)CCCC(C#N)(c2ccc(OC)c(OC)c2)C(C)C)cc1OC` (stereo not given), “inactive”.
Still for that read-out and setting: as for `CCN1CCCC1CNC(=O)c1cc(S(=O)(=O)CC)c(N)cc1OC` (stereo not given), the entry is “inactive”; as for `CN1CCN(C2=Nc3cc(Cl)ccc3Nc3ccccc32)CC1`, “inactive”.
For the compound `CC(C(=O)O)c1cccc(C(=O)c2ccccc2)c1` (stereo not given), the “activity change, negative = cytotoxic” value is 14.6%.
Regarding `NCCc1cnc[nH]1`, the call was inactive.
Regarding `COc1cc2c(c(OC)c1OC)-c1ccc(OC)c(=O)cc1[C@@H](NC(C)=O)CC2`, the “activity change, negative = cytotoxic” value is 7.69%.
Regarding `O=C(c1ccc(OCCN2CCCCC2)cc1)c1c(-c2ccc(O)cc2)sc2cc(O)ccc12`, the “activity change, negative = cytotoxic” value is 9.7%.
In the case of `NCCCCCC(=O)O`, the call was inactive.
Still for that read-out and setting: the same measure for `Cc1cc(C(C)(C)C)cc(C)c1CC1=NCCN1`: “inactive”; for `Nc1c2c(nc3ccccc13)CCCC2`: “inactive”.
Same read-out and setting: as for `Cn1c(=O)c2c(ncn2C)n(C)c1=O`, the entry is “inactive”; as for `Fc1ccc([C@@H]2CCNC[C@H]2COc2ccc3c(c2)OCO3)cc1`, “inactive”.
